{
  "source": "the supplement of paper PMC6555819",
  "data": [
    {"tested_on": "PPARg:RXRa IVT, anti-PPARg (NR concentration 270 nM, RXRa partner concentration 90 nM)", "assay": "PBM binding z-score (relative to random genomic background probes); higher = stronger binding; sequences stand for … in GC…GCGATTGACAGCGTAGAATGAAGG", "how_it_was_run": "(§1)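 Probes were double-stranded and carried 34-nt variable regions with direct-repeat seeds, single-nucleotide variants, half-site ablations and random human genomic background sequences, printed on custom Agilent 4×180K protein-binding microarrays. Arrays were incubated 1 h with ligand-free nuclear receptor dimers in PBS pH 7.4, 2% milk, 0.02% Triton X-100, 1 mM DTT, 0.2 mg/mL BSA and 0.4 mg/ml salmon testes DNA. Antibodies against each partner (one per run) detected binding, and scanned fluorescence was regression-normalized. Binding z-scores use the random background probes as reference.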", "values": [
      {"sequence": "CGTACTAGGTCAAGGACAGTGAATCTCCGCACGC", "PBM binding z-score": 7.47},
      {"sequence": "AGAATGAGGTTATACGTAGATCAGGGAAGAAAGT", "PBM binding z-score": 1.92},
      {"sequence": "CCTTACGGGTCACTGACACGTTATAGCATTTGGA", "PBM binding z-score": 3.64},
      {"sequence": "CGAACTATGTCATTGACAGGACAGTGAATAGTAA", "PBM binding z-score": 2.17},
      {"sequence": "AGAACGAGGGCAATGAATTGATAGCACGGGTGGC", "PBM binding z-score": 2.58},
      {"sequence": "TCTTGTAGATCAAAGGTTAAGGAAGCCGAAGCCT", "PBM binding z-score": 3.75},
      {"sequence": "GCTCACGGGTCAAAGGTTATAGCATGAATAGAAT", "PBM binding z-score": 4.03},
      {"sequence": "ATCTCTAGGTAACAAGTTCTGTGAAAGAGAGGAC", "PBM binding z-score": 2.91},
      {"sequence": "GCTCGGAGGACAAGGTCAGAACTTTGTCCGTAGA", "PBM binding z-score": 0.754},
      {"sequence": "CCTTACGGATCACTGACAGGTTATAGCATTTGGA", "PBM binding z-score": -0.0645},
      {"sequence": "ATACCAAGGTGATCGTGAGGTCGTTGGTACTAAC", "PBM binding z-score": 1.28},
      {"sequence": "ATCTCTAGGTAACAAGTTCAGTGACAGAGAGGAC", "PBM binding z-score": 3.2},
      {"sequence": "TAGCCTAGGTCATTTAGGGGCCAGTATAGAAAGC", "PBM binding z-score": 2.38},
      {"sequence": "CGTCCAAGGTCAATGCTAGTTCAGTGAAAGCATT", "PBM binding z-score": 3.31},
      {"sequence": "CCTACTGGGGCAAAAAGGTCATTGATGCCGATAA", "PBM binding z-score": 5.48},
      {"sequence": "ACAGACAGGTGAGTGAAGGTAACTAAGCTGGACG", "PBM binding z-score": 0.719},
      {"sequence": "CAAACTAGGTCAAGTTCAAAGTCGGTTTGTGCCA", "PBM binding z-score": 8.81},
      {"sequence": "CAAACTAGGTCAAGAGGTCATAGTCCGCTTCCCG", "PBM binding z-score": 8.47},
      {"sequence": "ACAGACAGTTGATGAAGGTAACTCAGGCTATCAT", "PBM binding z-score": -0.0113},
      {"sequence": "ATCTCTAGGTAAAGATGGTTCAGTGAATGCAAAT", "PBM binding z-score": 1.65},
      {"sequence": "TCTAACAGGCCAGAGGGTCACTCAAGAGGTACGG", "PBM binding z-score": 0.466},
      {"sequence": "TCTGGCAGGCCAGAGGGTCACTCAAGAGGTACGG", "PBM binding z-score": 0.182},
      {"sequence": "ACGGACAGGTGAGTGAAGGTAACTCAGCTGGACG", "PBM binding z-score": 0.578},
      {"sequence": "CCTACTGTGCCACGAAAGGTCATTGATTCAGTGA", "PBM binding z-score": 4.39},
      {"sequence": "ATCGAAAGGCCGAGGTGAGTATAGAGAAAGGGAA", "PBM binding z-score": 0.581},
      {"sequence": "ATCGAAAGGTCGAGGTGCGTATAGAGAAAGGGAA", "PBM binding z-score": 1.03},
      {"sequence": "ACTATTAGTTGAGACGAGGGGAACCGATAGGTTG", "PBM binding z-score": 0.325},
      {"sequence": "TCTATTAGTTGATTAGGTCAACCGAAACAGCGGA", "PBM binding z-score": 3.1},
      {"sequence": "GCTGCTAGGTCAACTGATGGTCAGCTTAAGCTCG", "PBM binding z-score": 4.2},
      {"sequence": "GGAGCGAGGGCATTCGAGTTGATAGCATGGCGAT", "PBM binding z-score": 0.079},
      {"sequence": "CAAACTAGGTCACGAAAGGTCAAACTCGAATGAC", "PBM binding z-score": 8.97},
      {"sequence": "CCTTACGGATCACGAGGTTATAGCACGACGAGCG", "PBM binding z-score": 0.106},
      {"sequence": "TCAGACAGGTGAAGATAACTCAGGTACGCAGTCG", "PBM binding z-score": 0.984},
      {"sequence": "TAGCCTAGGTCATTGGCCCAGTATAGTACGCATC", "PBM binding z-score": 3.13},
      {"sequence": "ACTCGCAGGCCAAGGGTCACTCAAGATTAGTCCG", "PBM binding z-score": 2.88},
      {"sequence": "CAAACTAGGTCACGAAAGGTCGAAGTCGAATGAC", "PBM binding z-score": 9.21},
      {"sequence": "TCTCGGAGGACACGACGGTCAGAGCTTTCCAGAG", "PBM binding z-score": 0.00965},
      {"sequence": "CCGAGTAGGTTATGGGGCATTCAAGCAACGGTGA", "PBM binding z-score": 3.2},
      {"sequence": "TTACCAACGTGAAGGTCGTTGATCCCTCTGTAGA", "PBM binding z-score": -0.0578},
      {"sequence": "TCTATTAGTTGGAGGGCAACCGACGAGTCCGTTT", "PBM binding z-score": 0.996}
    ]},
    {"tested_on": "PPARg DBDmut:RXRa IVT, anti-PPARg (DBD mutation: PPARg1 K132A/R137A, NR concentration 270 nM, RXRa partner concentration 90 nM)", "assay": "PBM binding z-score (relative to random genomic background probes); higher = stronger binding; sequences stand for … in GC…GCGATTGACAGCGTAGAATGAAGG", "how_it_was_run": "as §1", "values": [
      {"sequence": "CGTACTAGGTCAAGGACAGTGAATCTCCGCACGC", "PBM binding z-score": 2.25},
      {"sequence": "AGAATGAGGTTATACGTAGATCAGGGAAGAAAGT", "PBM binding z-score": 0.956},
      {"sequence": "CCTTACGGGTCACTGACACGTTATAGCATTTGGA", "PBM binding z-score": 1.42},
      {"sequence": "CGAACTATGTCATTGACAGGACAGTGAATAGTAA", "PBM binding z-score": 0.536},
      {"sequence": "AGAACGAGGGCAATGAATTGATAGCACGGGTGGC", "PBM binding z-score": 0.112},
      {"sequence": "TCTTGTAGATCAAAGGTTAAGGAAGCCGAAGCCT", "PBM binding z-score": 1.3},
      {"sequence": "GCTCACGGGTCAAAGGTTATAGCATGAATAGAAT", "PBM binding z-score": 0.462},
      {"sequence": "ATCTCTAGGTAACAAGTTCTGTGAAAGAGAGGAC", "PBM binding z-score": 1.35},
      {"sequence": "GCTCGGAGGACAAGGTCAGAACTTTGTCCGTAGA", "PBM binding z-score": -0.824},
      {"sequence": "CCTTACGGATCACTGACAGGTTATAGCATTTGGA", "PBM binding z-score": 0.405},
      {"sequence": "ATACCAAGGTGATCGTGAGGTCGTTGGTACTAAC", "PBM binding z-score": -0.235},
      {"sequence": "ATCTCTAGGTAACAAGTTCAGTGACAGAGAGGAC", "PBM binding z-score": 1.48},
      {"sequence": "TAGCCTAGGTCATTTAGGGGCCAGTATAGAAAGC", "PBM binding z-score": 0.515},
      {"sequence": "CGTCCAAGGTCAATGCTAGTTCAGTGAAAGCATT", "PBM binding z-score": 1.63},
      {"sequence": "CCTACTGGGGCAAAAAGGTCATTGATGCCGATAA", "PBM binding z-score": 0.778},
      {"sequence": "ACAGACAGGTGAGTGAAGGTAACTAAGCTGGACG", "PBM binding z-score": -0.328},
      {"sequence": "CAAACTAGGTCAAGTTCAAAGTCGGTTTGTGCCA", "PBM binding z-score": 3.54},
      {"sequence": "CAAACTAGGTCAAGAGGTCATAGTCCGCTTCCCG", "PBM binding z-score": 3.3},
      {"sequence": "ACAGACAGTTGATGAAGGTAACTCAGGCTATCAT", "PBM binding z-score": 0.732},
      {"sequence": "ATCTCTAGGTAAAGATGGTTCAGTGAATGCAAAT", "PBM binding z-score": 0.333},
      {"sequence": "TCTAACAGGCCAGAGGGTCACTCAAGAGGTACGG", "PBM binding z-score": -0.318},
      {"sequence": "TCTGGCAGGCCAGAGGGTCACTCAAGAGGTACGG", "PBM binding z-score": -0.722},
      {"sequence": "ACGGACAGGTGAGTGAAGGTAACTCAGCTGGACG", "PBM binding z-score": -0.111},
      {"sequence": "CCTACTGTGCCACGAAAGGTCATTGATTCAGTGA", "PBM binding z-score": 0.906},
      {"sequence": "ATCGAAAGGCCGAGGTGAGTATAGAGAAAGGGAA", "PBM binding z-score": -0.257},
      {"sequence": "ATCGAAAGGTCGAGGTGCGTATAGAGAAAGGGAA", "PBM binding z-score": 0.819},
      {"sequence": "ACTATTAGTTGAGACGAGGGGAACCGATAGGTTG", "PBM binding z-score": 0.853},
      {"sequence": "TCTATTAGTTGATTAGGTCAACCGAAACAGCGGA", "PBM binding z-score": 1.43},
      {"sequence": "GCTGCTAGGTCAACTGATGGTCAGCTTAAGCTCG", "PBM binding z-score": -0.326},
      {"sequence": "GGAGCGAGGGCATTCGAGTTGATAGCATGGCGAT", "PBM binding z-score": -0.936},
      {"sequence": "CAAACTAGGTCACGAAAGGTCAAACTCGAATGAC", "PBM binding z-score": 2.74},
      {"sequence": "CCTTACGGATCACGAGGTTATAGCACGACGAGCG", "PBM binding z-score": -0.412},
      {"sequence": "TCAGACAGGTGAAGATAACTCAGGTACGCAGTCG", "PBM binding z-score": 0.555},
      {"sequence": "TAGCCTAGGTCATTGGCCCAGTATAGTACGCATC", "PBM binding z-score": 0.481},
      {"sequence": "ACTCGCAGGCCAAGGGTCACTCAAGATTAGTCCG", "PBM binding z-score": -0.175},
      {"sequence": "CAAACTAGGTCACGAAAGGTCGAAGTCGAATGAC", "PBM binding z-score": 6.19},
      {"sequence": "TCTCGGAGGACACGACGGTCAGAGCTTTCCAGAG", "PBM binding z-score": -1.14},
      {"sequence": "CCGAGTAGGTTATGGGGCATTCAAGCAACGGTGA", "PBM binding z-score": -0.98},
      {"sequence": "TTACCAACGTGAAGGTCGTTGATCCCTCTGTAGA", "PBM binding z-score": -0.0855},
      {"sequence": "TCTATTAGTTGGAGGGCAACCGACGAGTCCGTTT", "PBM binding z-score": 0.0745}
    ]}
  ]
}
